# Only some compounds are listed: those with a hit (about 7.3% of all), similar ones and a draw of the others.
# KinaseGlo FLuc – blocks Kinase-Glo luciferase, a counter-screen artifact | Q27757 | Potency, µM (doses to about 38.3 µM), without a hit: top-dose activity change, negative = inhibition, hits mostly inhibitors | hit rate 0.28% among 200,000 | Kinase-Glo luciferase, ATP luminescence, 8 min; further: on the % scale 0 is the no-effect control and ±100 the full control effect; nearly all actives have a fitted effect of over 60% in size
#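 Light output from Kinase-Glo luciferase with luciferin and 10 uM ATP in 50 mM imidazole pH 7.2, KCl, MgCl2, Tween 20, BSA; compound pin-delivered, 8-min ambient incubation, then luminescence read.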
# SMN2 splice up – enhancers of SMN2 splice variant expression; HEK293 SMN2-luciferase splicing reporter, luminescence, 30-36 h; Potency, µM (top dose mostly 46.1 µM), inactives show at the highest dose activity change, positive = activation, most hits filed as activators; hit rate 2.8% among 210,000; AID 1458; further: % of control where 0% means no effect; nearly all actives have a fitted effect of over 55% in size
#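 HEK293 cells carry an SMN2 […]–luciferase reporter in which exon 7 inclusion puts luciferase in frame. Cells were plated 10-12 h before compound addition, then incubated 30-36 h at 37C. ONE-Glo luminescence was read; sodium butyrate at 4.5 mM final served as control.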
# ELG1 genotoxic – induces genotoxicity in HEK293T cells with luciferase-tagged ELG1 | HEK293T ELG1-luciferase reporter, luminescence, 16 h | Potency, µM (top dose mostly 46 µM), for inactives: at the top dose activity change, positive = activation, hits mostly activators | hit rate 1.3% among 330,000; further: % of control where 0% means no effect; nearly all actives have a fitted effect of over 60% in size
#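 After overnight (16 hr) compound treatment at 37 °C, ELG1-luciferase HEK293T cells were lysed with ONE-Glo; luminescence quantified 30 min later at room temperature.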
# FLuc counter – firefly luciferase modulation, counter-screen for miR-21 project; P08659; purified FLuc, Km substrates, luminescence inhibition; Potency, µM (series often up to 57.5 µM), inactives show at the top dose activity change, negative = inhibition, hits mostly inhibitors; hit rate 6.9% among 360,000;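 further: plate controls were vehicle for no effect and reference inhibitor for full effect; nearly all actives have a fitted effect of over 55% in size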
# Target sequence (P08659 whole entry, looked up): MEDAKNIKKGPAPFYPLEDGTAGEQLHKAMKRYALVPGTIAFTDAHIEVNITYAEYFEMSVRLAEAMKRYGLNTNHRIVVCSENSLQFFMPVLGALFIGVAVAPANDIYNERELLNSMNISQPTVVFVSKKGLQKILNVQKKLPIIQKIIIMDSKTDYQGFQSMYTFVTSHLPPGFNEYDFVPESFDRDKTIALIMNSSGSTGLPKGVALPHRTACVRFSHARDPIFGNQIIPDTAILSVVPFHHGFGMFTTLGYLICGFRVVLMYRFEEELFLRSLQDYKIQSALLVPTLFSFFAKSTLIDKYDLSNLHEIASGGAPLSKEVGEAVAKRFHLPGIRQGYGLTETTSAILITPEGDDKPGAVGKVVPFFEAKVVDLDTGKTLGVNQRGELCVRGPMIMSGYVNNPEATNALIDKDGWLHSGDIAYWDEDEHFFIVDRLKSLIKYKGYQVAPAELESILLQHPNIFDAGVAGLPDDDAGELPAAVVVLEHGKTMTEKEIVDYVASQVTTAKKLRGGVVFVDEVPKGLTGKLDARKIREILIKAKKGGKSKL
#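 Purified P. pyralis luciferase, 10 nM final, with Km-level 10 uM D-luciferin and 10 uM ATP in 50 mM Tris acetate pH 7.5, 10 mM Mg acetate, 0.01% Tween-20, 0.05% BSA; 6-point qHTS titration about 60 µM downward; luminescence read.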
# Rab9 promoter act – Rab9 promoter activation; Huh7 Rab9 promoter-luciferase reporter, luminescence, 24 h; Potency, µM (top dose mostly 9.22 µM), for inactives: at the top dose activation, negative = inhibition, actives largely listed as activators; hit rate 2.8% among 320,000; further: % of control where 0% means no effect; nearly all actives have a fitted effect of over 60% in size
#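 Luciferase signal after 10 min detection reagent at ambient indicates Rab9 promoter upregulation; stably transfected Huh7 cells were treated 24 h with compound in DMSO at 37 °C, 5% CO2.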
# NPC1 promoter act – activates the NPC1 promoter; Potency, µM (top dose mostly 9.22 µM), for inactives: at the top dose activation, actives largely listed as activators; Huh7 NPC1 promoter luciferase reporter, 24 h; hit rate 2.4% among 320,000; AID 485313; further: % of control where 0% means no effect; nearly all actives have a fitted effect of over 60% in size
#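 Luminescence read-out of NPC1 promoter-driven luciferase in stably transfected Huh7 cells; compounds delivered in DMSO and left 24 h at 37C, 5% CO2, qHTS titration format.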
# The depositor's hits bear a star; ? = inconclusive; . = not tested or not shown. The call rests on the fitted dose curve; in most records, active means well fitted curve in the direction sought with a large enough effect; inconclusive means small, poorly fitted or top-dose-only effect, or another doubt; inactive means no such curve, though single readings can be large; an effect the other way counts as inactive or inconclusive. Potency means the concentration at half of the fitted maximal effect.
SMILES,KinaseGlo FLuc,SMN2 splice up,ELG1 genotoxic,FLuc counter,Rab9 promoter act,NPC1 promoter act
O=C(CS(=O)(=O)Cc1ccccc1)N1CCc2ccccc21,-1%,26%,16%,-15%,16%,16%
COc1ccc2[nH]cc(C(O)CN3CCN(c4ccccc4F)CC3)c2c1 (stereo unspecified),.,.,-4%,5%,0%,0%
CCC(C)NC(=O)C1CCCN(c2nc(C)cc(OC)n2)C1 (stereo unspecified),2%,2%,-1%,0%,-5%,1%
Cc1ccc(C)c(NC(=S)N(CCc2ccncc2)C(C)C)c1,.,.,-1%,0%,-5%,-1%
O=C(Nc1ccc2oc(-c3ccc(Cl)c(Cl)c3)nc2c1)c1ncn[nH]1,3%,-22%,?,?,0.71µM*,0.5µM*
O=C1/C(=C\c2ccncc2)CCc2ccccc21,.,.,-12%,9.5µM*,-10%,0%
CC(=O)Oc1ccc(N(C(C)=O)S(=O)(=O)c2cc([N+](=O)[O-])ccc2C)cc1,-3%,-22%,1%,3%,2%,-2%
COc1ccc(/C=N/NC(=O)c2cc(-c3ccccc3)nc3ccccc23)c(C(=O)O)c1OC,.,.,3%,7.6µM*,3%,3%
Cc1ccc(CN2CCN(CC(=O)NC(C)c3ccc4c(c3)OCCO4)C2=O)cc1 (stereo unspecified),-1%,-16%,1%,0%,-2%,-1%
Clc1ccc(-c2cnn3c(-c4ccncc4)ccnc23)cc1,-2%,3.2µM*,23%,0.95µM*,0.35µM*,0.5µM*
COc1ccc(C(=O)Oc2cccnc2)cc1,-6%,1%,-2%,-17%,7%,-4%
Cc1c(Br)c(O)c(Br)c2sc(=O)oc12,.,.,-3%,-15%,4%,-2%
O=C(c1cc(F)ccc1F)C1CCCN(C(=O)CCc2cnccn2)C1 (stereo unspecified),-2%,.,-2%,0%,-9%,-4%
COc1ccc(NC(=O)c2ccc3c(SCC(=O)O)c4c(nc3c2)CCCC4)cc1Cl,-3%,2%,0%,?,-1%,-2%
CCCCN(C(=O)CSc1nnc(Nc2ccccc2)s1)c1c(N)n(CCC)c(=O)[nH]c1=O,-13%,.,1%,15µM*,2%,-1%
CCn1ncc(C(=O)Nc2ccccc2C)c1C,-9%,3%,2%,-1%,-3%,-1%
N/C(=N\OC(=O)CC1CCCCC1)c1ccncc1,1%,.,8%,19µM*,1%,0%
CCN(CC)S(=O)(=O)c1cccc(C(=O)Nc2ccc3c(c2)OCO3)c1,-5%,?,6%,15µM*,?,?
CCOC(=O)c1sc(=NC(=O)c2ccc(F)cc2)n(C)c1C,.,.,?,0.67µM*,23%,4%
Cc1c(-c2cccc(NC(=O)Nc3ccccc3)c2)nc2ncccn12,.,.,.,19µM*,.,.
CC(C)c1ccc(NCCC(=O)c2ccc(Br)cc2)cc1,1%,-6%,1%,2%,9%,5%
Cc1cccc(NC(=O)C2C3CCCCC32)c1 (stereo unspecified),.,.,?,19µM*,?,?
Nc1ccc(-c2nc3ccc(N)cc3s2)cc1,.,.,?,0.27µM*,?,?
NC(=O)c1c(NC(=O)c2ccco2)sc2c1CCC2,-11%,13µM*,11µM*,9.5µM*,2µM*,3.5µM*
COc1ccc(/C=C/c2ccc3cccc(O)c3n2)cc1Br,.,.,?,6µM*,16%,?
SMILES,KinaseGlo FLuc,SMN2 splice up,ELG1 genotoxic,FLuc counter,Rab9 promoter act,NPC1 promoter act
CC1CC/C(=C\c2ccc3c(c2)OCO3)C(=O)/C1=C/c1ccc2c(c1)OCO2 (stereo unspecified),-3%,-86%,-1%,4%,-2%,1%
O=c1oc2ccccc2c(O)c1C=NCc1ccccn1,-8%,4%,-9%,?,-3%,-10%
Cc1ccc(C(=O)/C=C\C(=O)c2ccc(C)cc2)cc1,-1%,24%,?,?,0%,-8%
O=C(Cn1nnc(-c2cccs2)n1)OC1CCCCC1,-1%,-2%,0%,13µM*,2%,-2%
C/C(=C\C(=O)O)C(=O)Nc1nccs1,-1%,16%,-1%,0%,0%,-1%
CC(=O)COc1cccc2ccc(/C=C/c3ccc(Br)s3)nc12,.,.,-5%,19µM*,?,?
Cc1[nH]n(-c2ccccc2)c(=O)c1N=Nc1ccc2c(c1)OCO2,-1%,18µM*,9%,6µM*,?,?
Clc1ccc(C2[C@H]3CN(Cc4ccc(-c5ccccc5)cc4)[C@H](c4ccccc4)C34CC2(c2cccnc2)C4)cn1 (stereo partly specified),-1%,-4%,0%,-3%,-9%,-9%
O=C(NNS(=O)(=O)c1cccc(Cl)c1)c1cc(-c2ccc(F)cc2)nc2ccccc12,-2%,0%,-3%,19µM*,-6%,-2%
CCCc1cc(=O)[nH]c2nnc(SCC(=O)N3CC(C)OC(C)C3)n12 (stereo unspecified),.,.,1%,4%,2%,-9%
N#Cc1ccccc1OCc1nnc(-c2ccccc2Br)o1,.,.,?,5.4µM*,1.4µM*,2µM*
COc1ccc2nc(N3C(=O)/C(=C/c4ccc(Cl)cc4)NC3=S)sc2c1,-1%,-9%,-7%,17µM*,2%,1%
COc1ccccc1/C=N/Nc1cc(C)nc2ccc(C)cc12,.,.,7%,-12%,11%,16%
COc1ccc(C2CC(=O)c3cc(-c4nc(-c5cccc([N+](=O)[O-])c5)cs4)c(=O)n(-c4cc(C)cc(C)c4)c3C2)cc1 (stereo unspecified),.,8%,.,0%,.,.
CCCn1nnc(NCc2ccc(OCc3cccs3)c(OC)c2)n1,1%,-8%,7%,4%,-3%,0%
C=CCC[C@@H](Cc1ccc(F)cc1)C(=O)OC[C@H](Cc1c[nH]c2ccccc12)NC(=O)[C@H](CC=C)CC(=O)NCCO,.,.,-7%,.,.,.
COc1cc(NC(=O)Nc2cccc3cccnc23)cc(OC)c1OC,.,.,6%,19µM*,7%,-2%
COc1ccc(/C=C2/SC(=S)N(CCCC(=O)Nc3ccccc3C(=O)O)C2=O)cc1,.,.,-14%,27µM*,-8%,-20%
COc1ccc(CNC(=O)c2cc(COc3c(F)cccc3F)on2)cc1OC,.,.,-5%,-5%,-1%,-3%
Cc1cccnc1NC(=O)c1ccc2c(c1)OCO2,.,.,11%,-22%,3%,-1%
CCOc1ccc(S(=O)(=O)N2CCCCC2)cc1NC(=O)C1CSC2(C)CCC(=O)N12 (stereo unspecified),.,.,-13%,5%,0%,0%
C/C(=N\NC(=O)c1ccc(Cl)cc1)c1cccc(NC(=O)c2cccnc2)c1,-3%,?,-2%,3µM*,?,22%
COc1cccc(CC(=O)Nc2ccc(-c3nc4ccccc4s3)cc2)c1,.,.,.,6µM*,.,.
COc1ccc(CN=C2Nc3ccccc3CS2)cc1,-22%,3.5µM*,?,2.7µM*,1.6µM*,1µM*
COc1ccc(/C(N)=N/OC(=O)c2cc(-c3ccccc3)nc3ccccc23)cc1,-10%,-16%,-3%,?,-1%,2%
